# Measured values taken from PubChem BioAssay (NCI).
# This is part of a sample that, as a whole, favours compounds with a hit. Of some 83,000 tested, about 20% had one in any assay.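 Cell lines were cultured in 96-well plates, exposed to a single compound concentration, and assessed for percent growth 48 hours later.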 Values without a mark were called inactive. Calls of active or inactive are those of the source. The calls were made as follows: active = growth percent below 10; inactive = the rest.
# What was measured:
# Assay in all cases: NCI-60 one-dose screen, 48 h (100 = growth as untreated, 0 = no growth, -100 = all killed)
# Settings in all cases: 10 µM unless noted
# [1] = test system: SR leukemia
# [2] = test system: RPMI-8226 leukemia
# [3] = test system: OVCAR-8 ovarian
# [4] = test system: OVCAR-5 ovarian
# [5] = test system: OVCAR-4 ovarian
# [6] = test system: SK-OV-3 ovarian
# [7] = test system: IGROV1 ovarian
# [8] = test system: OVCAR-3 ovarian
# [9] = test system: NCI/ADR-RES ovarian
# [10] = test system: HS 578T breast
Compound,growth [1],growth [2],growth [3],growth [4],growth [5],growth [6],growth [7],growth [8],growth [9],growth [10]
N#Cc1c(-c2ccc(Br)cc2)nc2n[nH]c(-c3ccc(Br)cc3)c2c1-c1ccc(F)cc1,80.7%,72.7%,101%,98.1%,96.4%,72.7%,75.1%,106%,97.2%,–
Cc1ncsc1-c1ccc(CNC(=O)[C@@H]2C[C@@H](O)CN2C(=O)[C@@H](NC(=O)C2(F)CC2)C(C)(C)C)c(OCCOCCOCCOCCOc2nc(Nc3cc(S(C)(=O)=O)ccc3N[C@@H](c3cccc4c3OC(F)(F)O4)c3ncccc3Cl)nc(N3CCNCC3)n2)c1,26.3%,13.6%,98.4%,99%,91.6%,111%,72.2%,89.1%,103%,–
C=C1CC[C@@H]2[C@]3(C)COC(c4cn[nH]c4-c4ccc(C)cc4)O[C@@H]3CC[C@@]2(C)[C@@H]1C/C=C1/C(=O)OCC1O (some centres undefined),-25% (active),-25.2% (active),-21.7% (active),20.4%,31.9%,79.9%,24%,-23.1% (active),-41.8% (active),–
N#Cc1c(-c2cccc(O)c2O)cc(-c2ccc3ccccc3c2)[nH]c1=O,12.1%,60.9%,69.8%,79.5%,69.5%,77.6%,48.8%,18.9%,90.6%,–
N#Cc1ccc(C(=O)Nn2c(N)cc3ccccc3c2=O)cc1,76%,86.5%,98.1%,103%,97.4%,85.8%,92.9%,105%,98.3%,–
O=c1c2ccccc2nc(-c2ccccc2)n1/N=C/c1ccc2ccccc2c1,11.5%,39%,50.6%,69.4%,85.8%,68.5%,55.6%,67.4%,53.5%,–
Cn1cc(-c2nnc(N)nc2-c2c[nH]c3ccc(Br)cc23)c2cc(Br)cnc21,23.8%,41.6%,59.4%,73.8%,45.6%,89.2%,46.4%,55.8%,64.5%,59.2%
CCN(CC)C(=O)N/C(N)=N/c1nc2ccccc2s1,32%,31.5%,55.5%,72.4%,22.2%,71.9%,72.1%,68.2%,23.3%,–
CC1(c2cc3cc(Cl)ccc3oc2=O)NC(=O)c2c(/C=C/C(=O)OC3CC4CCC3(C)C4(C)C)cccc2N1 (centres undefined),42.2%,22%,70.4%,80.6%,54.4%,66.1%,76.1%,69%,64%,72.8%
C=C1CCC2C3(C)COC(c4ccccc4F)OC3CCC2(C)C1CC(O)C1=CCOC1=O (centres undefined),30.9%,10.7%,-11.4% (active),74.9%,50.3%,110%,51.4%,31.1%,5.4% (active),78.3%
COc1ccc2c(c1)c(-c1cc3nc(-c4cn(C)c5ncccc45)cc(N)n3n1)cn2C,-19.3% (active),-20.6% (active),-41.5% (active),-7.9% (active),-5.11% (active),-57% (active),-58.1% (active),-12.4% (active),9.49% (active),-26.8% (active)
S=C(Nc1ccccc1)Nc1ccc(OCc2nc3ccccc3[nH]2)cc1,32.5%,39.2%,35.8%,66.3%,38.9%,86.6%,56.3%,29%,43%,50.6%
O=C(/C=C/c1ccc(-c2ccccc2)cc1)c1nc2ccccc2n1Cc1ccc(F)cc1,1.5% (active),-2.77% (active),46%,43.5%,55.2%,82.2%,55.7%,28.8%,49.6%,–
CCC(C)(C)c1ccc(OCCCCN2CCN(c3ccncc3)CC2)cc1,-24.2% (active),-31.3% (active),67%,69.2%,56%,32.3%,55.5%,51.1%,59.7%,–
N#Cc1c(-c2ccc(Cl)cc2)nc2n[nH]c(-c3ccc(Cl)cc3)c2c1-c1ccc(C(F)(F)F)cc1,-21.8% (active),-2.57% (active),16.2%,-41.8% (active),2.98% (active),3.06% (active),-15% (active),-13.9% (active),-24.5% (active),–
C/C(=N\N=C1/C(=O)Nc2ccccc21)c1ccc2c(c1)Nc1ccccc1S2,44.5%,38.7%,56%,83.7%,37.4%,101%,45.6%,34.9%,59.4%,–
Nc1cc2ccccc2c(=O)n1NC(=O)c1ccc(I)cc1,88.3%,98%,101%,98.1%,100%,91.9%,106%,104%,101%,–
COc1ccc2nc(Nc3cccc(NC(=O)c4ccc(CN5CCCN(C)CC5)c(C(F)(F)F)c4)c3)ccc2c1,4.09% (active),-31.7% (active),2.26% (active),-84.5% (active),-94.4% (active),-62.4% (active),-56.4% (active),-48.8% (active),-43.1% (active),–
CCOC(=O)/C=C/c1cccc2c1C(=O)NC(C)(c1cc3cc(Br)ccc3oc1=O)N2 (centres undefined),27.7%,32%,37.8%,76.4%,40.2%,38.6%,18.2%,48.4%,42.2%,–
O=[N+]([O-])c1ccc(/C=C/c2nc3ccccc3n3c(=S)[nH]nc23)cc1,71.6%,56.5%,83%,89.1%,82.5%,105%,78.3%,69.9%,85.2%,75.7%
O=C(/C=C/Nc1ccc2oc(=O)ccc2c1)c1cc2cc(Br)ccc2oc1=O,99.2%,103%,104%,108%,102%,99.8%,105%,122%,109%,92.6%
C=CC[N+](C)(C)CCn1c2ccccc2c2nc3cc(C)c(C)cc3nc21,85%,95.1%,98.4%,111%,95%,96.7%,42.6%,96.4%,108%,–
N/C(=N\c1nc2ccccc2s1)NC(=O)Nc1ccc(Cl)cc1Cl,5.8% (active),-1.62% (active),-79.3% (active),-73.2% (active),-87.7% (active),-91.5% (active),-68.5% (active),-95.5% (active),-84.8% (active),–
O=c1cc(-c2ccccc2)oc2cc(OCCCC[P+](c3ccccc3)(c3ccccc3)c3ccccc3)cc(O)c12,-39.8% (active),-66.7% (active),-61.1% (active),-97.7% (active),-69.1% (active),-83.4% (active),-75.7% (active),-94% (active),-68.3% (active),–
CCCCOc1ccc(NC(=O)c2sc3nc(C)ccc3c2N)cc1,19.1%,32.4%,5.4% (active),20.1%,1.32% (active),-15.9% (active),17.7%,15.5%,-39.3% (active),–
Cc1c(C(=O)NNC(=O)Nc2ccc(Cl)cc2)nnn1-c1ccc(Br)cc1,89.9%,98.7%,101%,102%,86.4%,79.6%,97.6%,116%,94.4%,–
COc1cc(-c2ccc(/C=N/NC(=O)c3[nH]c4ccc(Br)cc4c3-c3ccccc3)s2)cc(OC)c1OC,79%,61.1%,80.7%,101%,93.7%,99.6%,95.6%,107%,71.7%,–
N#Cc1c(-c2ccc(Cl)cc2)nc2n[nH]c(-c3ccc(Cl)cc3)c2c1-c1cccs1,25.6%,17.7%,66.7%,75.8%,42.3%,54.2%,62%,63.5%,61.1%,–
